Results taken from the supplement of paper PMC10338343.
± gives the standard deviation. The full ranking holds about 6,600 sequences; the median of “pre-steady-state target cleavage rate” is about 0.07, and the highest 2% start at about 0.72. The list comes from a sample in which the highest values are over-represented; it also holds similar and randomly drawn sequences.

tested on: MIWI (PIWIL1) piRISC loaded with Kctd7 piRNA (30 nt); experiment: pre-steady-state target cleavage rate (min^-1); MIWI and MILI are mouse PIWI proteins and EfPiwi is from a freshwater sponge; tags in brackets are library labels; higher = faster piRNA-guided slicing of the target; settings: guide: Kctd7 piRNA 5'p-UGUUAAUCUCUCAGAGAAGGUGACAGUGAU; auxiliary factor: 500 nM mouse GTSF1
How it was run: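 Three pooled Cleave-'n-Seq trials supplied the data, with k3 capped at 0.0001 min^-1. In each, […] transcribed, DNA-blocked target RNA library and 1 nM active affinity-purified piRISC with one synthetic guide reacted in HEPES–potassium acetate buffer at 33 °C for 0–8 or 0–960 min, with or without 500 nM GTSF1 partner protein. Uncleaved targets were sequenced and normalised to depth and to weakly complementary targets. A burst-and-steady-state fit provided the pre-steady-state cleavage rate.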
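Note: 1 nM active piRISC with 0.1 nM target library at 33 °C single turnover.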

Sequence	pre-steady-state target cleavage rate
UAGUGACUGCACCUUCUCUGAGAGAUUAACA	0.77 ± 0.05
UUCACUGUCACCUUCUCUGAGUAGAUUAACA	0.0213 ± 0.0063
UACCACUGUCACCUUCUCUGAGAGAUUAACA	0.773 ± 0.044
AUAACUGUCACCUUCUCUGAGAGAUUAACA	0.675 ± 0.03
UUCACAGUCACGUUCUCUGAGAGAUUAACA	0.685 ± 0.027
AUCACUGUCACCAUCUCUGAGAGAUAAACA	0.31 ± 0.03
UUCACUGUCAUCUUCUCUGAGAGAUUAACA	0.596 ± 0.027
UUCGACUGUCACCUUCUCUGAGAGAUUAACA	0.859 ± 0.06
UAGACUGUACACCUUCUCUGAGAGAUUAACA	0.779 ± 0.055
UACACUGUCACCUUCUCUGAGAGAUUAACU [g2:g28:cont:t1U]	0.494 ± 0.059
UACACUGUCACCGUUCUCUGAGAGAUUAACA	0.586 ± 0.03
UAGACUAGUCACCUUCUCUGAGAGAUUAACA	0.756 ± 0.049
UACACUCGUCACCUUCUCUGAGAGAUUAACA	0.77 ± 0.035
UUCACACUCACCUUCUCUGAGAGAUUUUGA	0.0972 ± 0.024
UAGUCUGUCACCUUCACUGAGAGAUUAACA	0.39 ± 0.02
UAGACUGUCGCCUUCUCUGAGAGAUUAACA	0.822 ± 0.064
UACACUGACACCUUCUCUGAGAGUUUAACA	0.904 ± 0.3
UAGUGUCUCAGCUUCUCUGAGAGAUUAACA	0.437 ± 0.031
UAGUGAGUCACCUUCUCUGAGAGAAUAUCA	0.124 ± 0.041
UAGACUGUCACCUCUCUCUGAGAGAUUAACA	0.409 ± 0.044
AUCACUGUCACCUAGACUGAGAGAUUAAGA	0.0119 ± 0.0058
UAGACUUUCACCUUCUCUGAGAGAUUAACA	0.612 ± 0.033

Sequence	pre-steady-state target cleavage rate
UUCACUGUCACCUAGUCUGAGAGAUUUUGA	0.111 ± 0.03
UUCACUGUCACCGUCUCUGAGAGAUUAACA	0.509 ± 0.022
AUCUCUGUCACCUUGUCUGAGAGAUUAACA	0.394 ± 0.06
UAGAGCUGUCACCUUCUCUGAGAGAUUAACA	0.706 ± 0.047
UAGACUGUCACGUUCUCUGAGAGAUUAACA	0.671 ± 0.042
UAGUGUGUCACCUUCUCUGAGAGAGUAACA	0.394 ± 0.046
UAGUCAGUCACCUUCUCUGAGAGAUUAACA	0.722 ± 0.034
UAGUCUCUCACCAUCUCUGAGAGAUUAACA	0.0365 ± 0.0075
UACACUAGUCACCUUCUCUGAGAGAUUAACA	0.663 ± 0.029
GUCACUGUCACCUUCUCUGAGAGAUUAACA	0.763 ± 0.04
UUCACUGUCACCUUACUCUGAGAGAUUAACA	0.522 ± 0.026
UAGUGACACAGCUUCUCUGAGAGAUUAUGA	0.00591 ± 0.0022
AACACUGUCACCUUCUCUGAGAGAUUAACA	0.746 ± 0.03
AUGACUGUCUCCUUCUCUGAGAGAUUAACA	0.623 ± 0.037
AAUCACUGUCACCUUCUCUGAGAGAUUAACA	0.81 ± 0.043
UACUCUGUCACCUUCUCUGAGAGAUUAACA	0.663 ± 0.03
UAGACACUCACCUUCUCUGAGAGAUUAUGA	0.141 ± 0.031
UACACUGUCACCUUCUCUGAGAGAUUAACA [g2:g28:cont:t1A]	0.563 ± 0.039
AACACUGUCACCUUCUCUGAGAGAUAUUGA	0.0742 ± 0.021
UACACUGUCACCUUCUCUGAGAGAUUAACG [g2:g28:cont:t1G]	0.566 ± 0.047
AUCACUGUCACUCUUCUCUGAGAGAUUAACA	0.53 ± 0.035
AUCACUGUCAACCUUCUCUGAGAGAUUAACA	0.269 ± 0.021

Sequence	pre-steady-state target cleavage rate
UACACUGUGACCUUCUCUGAGAGAUUAACA	0.464 ± 0.037
UAGUGACUCACCAAGUCUGAGAGAUAUUGA	< 0.0001
UUGACUGUCACCUUCUCUGAGACAUUAACA	0.0684 ± 0.0093
UAGUCUGUCACCUCUCUCUGAGAGAUUAACA	0.481 ± 0.032
UAGUGACAGUGGUUUCUGAGAGAUUAACA	< 0.0001
AUCACUGAGACCUUCUCUGAGAGAUUAAGA	0.17 ± 0.033
UACAGUGUCACCUUCUCUGAGUGAUUAACA	0.0377 ± 0.0077
UAGUCUGUCACCUUCUCACAGAGAUUAACA	0.0188 ± 0.0059
UUCUCUGUCACCUUCACUGAGAGAUUAACA	0.392 ± 0.021
UAGUGACACACGUUGUCUGAGAGAUUAACA	0.0596 ± 0.011
AGCACUGUCACCUUCUCUGAGAGAUUAACA	0.765 ± 0.044
UAGUGACAGUGCUUCACUGAGAGAUUAACA	0.00805 ± 0.0033
UAGACUGUCACCUUCUCUCAGAGUUUAACA	0.0473 ± 0.0063
UAGUGACUCACCUUCUCUGAGUGAUAAACA	0.0392 ± 0.007
UAGUCUGUCACCAUCUCUGAGAGAUAAACA	0.246 ± 0.025
UAGAGUGUCACCUACUCUGAGAGAUUAACA	0.765 ± 0.042
UUCACGUCACCUUCUCUGAGAGAUUAACA	0.702 ± 0.03
UACCUGUCACCUUCUCUGAGAGAUUAACA	0.773 ± 0.051
UAGUGACUCACCUUCUCUCAGAGAUAAACA	0.0156 ± 0.0032
UACACAGUCACCAUCUCUGAGAGAUUAACA	0.833 ± 0.045
UACACUGUCACCUUCUCUGAGAGAUAUUGA [g6:g28:cont:t1A]	0.0488 ± 0.017
UAGUGAGUCACCUACUCUGAGAGAUUAAGA	0.13 ± 0.021

Sequence	pre-steady-state target cleavage rate
UAGACUGUCACCUUGUCUGAGAGAUUAUCA	0.643 ± 0.1
UAGACUGUCACCUUCUCUGAGAGAUUAACC [g2:g27:cont:t1C]	0.322 ± 0.03
UAGACUGUCACUCUUCUCUGAGAGAUUAACA	0.457 ± 0.032
UAGUGACAGUCCUUCUCAGAGAGUUUAACA	0.0044 ± 0.0027
UUCACAGUCACCAUCUCUGAGAGAUUAACA	0.747 ± 0.039
AUCACUGUCACCUUCUCUGAGAGAUUAACC [g2:g30:cont:t1C]	0.387 ± 0.032
UAGUGACAGUCCUUACUCUGAGAGAUUAACA	0.0326 ± 0.0043
UUCAUCUGUCACCUUCUCUGAGAGAUUAACA	0.706 ± 0.03
UACACUGUCACCUUCACUGAGAGUUUAACA	0.356 ± 0.081
UAGUGUGUCACCUUCUCUGACUCAUUUUGA	0.0047 ± 0.0045
UAGUGAGUCAGCUUCUCUGAGAGAAUAACA	0.199 ± 0.032
UACACAGUCACGUUCUCUGAGAGAUUAACA	0.679 ± 0.035
UACAUCUGUCACCUUCUCUGAGAGAUUAACA	0.66 ± 0.027
UAGACUGUCACCUUCUCUCUCUCUAAUUGA [g13:g27:cont:t1A]	< 0.0001
UACACGGUCACCUUCUCUGAGAGAUUAACA	0.593 ± 0.027
UACACUGUCGACCUUCUCUGAGAGAUUAACA	0.229 ± 0.026
UAGUCGUCACCUUCUCUGAGAGAUUAACA	0.7 ± 0.049
UUCACUGUCACGCUUCUCUGAGAGAUUAACA	0.51 ± 0.02
UAGUCUGUCUCCUUCUGUGAGAGAUUAACA	0.536 ± 0.028
UAGUCUCGUCACCUUCUCUGAGAGAUUAACA	0.571 ± 0.025
